Activity calls are given as the source filed them. The rule behind the calls is not given here.
Each compound was assayed against Pantothenate synthetase (Mycobacterium tuberculosis (strain ATCC 25618 / H37Rv)) (UniProt P9WIL5) (assay: Recombinant Mtb pantothenate synthetase (PanC) inhibitors, coupled enzyme, confirmatory (AID 375;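 note: 0% = full reaction with vehicle and 100% = no enzyme background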)). Details: coupled enzyme assay; at 10 µM, active compounds read high.
Chain of Pantothenate synthetase (Mycobacterium tuberculosis (strain ATCC 25618 / H37Rv)) (P9WIL5 whole entry, looked up): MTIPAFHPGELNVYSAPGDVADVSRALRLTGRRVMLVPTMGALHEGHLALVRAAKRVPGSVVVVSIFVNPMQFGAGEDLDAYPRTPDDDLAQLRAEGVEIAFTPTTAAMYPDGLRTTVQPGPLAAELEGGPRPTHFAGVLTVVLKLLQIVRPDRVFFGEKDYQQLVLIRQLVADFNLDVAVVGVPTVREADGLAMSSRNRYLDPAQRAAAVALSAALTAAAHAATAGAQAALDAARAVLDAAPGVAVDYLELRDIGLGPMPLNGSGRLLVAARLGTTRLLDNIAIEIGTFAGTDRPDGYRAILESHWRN

Q: How did the inhibition turn out when O=C(COc1ccccc1Cl)N1CCCC1 was run?
A: 2% (inactive)

Q: For NC(=O)c1oc2ccc(Cl)cc2c1NC(=O)CN1CCOCC1, which inhibition is on record?
A: 1% (inactive)

Q: For CCC(C)(NC(=O)c1ccc(=O)[nH]c1)C(=O)NC1CCCC1 (stereo not given), which inhibition is on record?
A: 0% (inactive)

Q: With CCC(C)OC(=O)n1ccc(C(=O)Nc2nccs2)n1 (stereo not given) as the compound, how does the inhibition read?
A: 0% (inactive)

Q: How did the inhibition turn out when COc1ccc(N2CCN(c3oc(COc4ccccc4)nc3C#N)CC2)cc1 was run?
A: 0% (inactive)

Q: For c1ccc2c3nnc4n(c-3nc2c1)CCCS4, which inhibition is on record?
A: 1% (inactive)

Q: Which inhibition does the source give for COc1cc(OC)cc(-c2nc3nc(C)c(CCC(=O)O)c(C)n3n2)c1 here?
A: 0% (inactive)

Q: COc1ccc(-c2nnc3sc(-c4c(OC)cccc4OC)nn23)cc1 was tested. Which inhibition did it give?
A: 6% (inactive)

Q: COc1cc(CC(=O)Nc2ncc(C)s2)cc(OC)c1OC was tested. Which inhibition did it give?
A: 0% (inactive)

Q: CCOc1ccc(-c2nc(C#N)c(NCc3ccc4c(c3)OCO4)o2)cc1 was tested. Which inhibition did it give?
A: 3% (inactive)

Q: With COc1ccc(-c2noc(CN3CCC(Cc4ccccc4)CC3)n2)cc1 as the compound, how does the inhibition read?
A: 0% (inactive)

Q: CCc1ccc(N2CC(C(=O)OCC(=O)Nc3cc(C)on3)CC2=O)cc1 (stereo not given) was tested. Which inhibition did it give?
A: 0% (inactive)

Q: Which inhibition does the source give for CCCCCn1c(CN(C)Cc2ccccc2)nc2c1c(=O)n(C)c(=O)n2C here?
A: 1% (inactive)

Q: CC(C)n1c(CN2CCN(C)CC2)nc2c1c(=O)n(C)c(=O)n2C was tested. Which inhibition did it give?
A: 0% (inactive)

Q: How did the inhibition turn out when C=CCn1c(SCC(=O)NC23CC4CC(CC(C4)C2)C3)nc(O)cc1=O was run?
A: 0% (inactive)

Q: Which inhibition does the source give for Oc1c(Cl)cc(Cl)cc1CNc1ccc(Br)cn1 here?
A: 4% (inactive)

Q: Which inhibition does the source give for CCN(CC)CCCNc1oc(-c2cccc(Cl)c2)nc1C#N here?
A: 0% (inactive)

Q: With Cc1cc(C)c(NC(=O)C2CSCCS2)c(C)c1 (stereo not given) as the compound, how does the inhibition read?
A: 0% (inactive)

Q: With CCCCn1c(SCC(=O)Nc2ccc(OC)cc2)nc2ccc(N3CCOCC3)cc2c1=O as the compound, how does the inhibition read?
A: 0% (inactive)

Q: With COc1ccc(C2=NOC(C(=O)Nc3cc(Br)ccc3O)C2)cc1OC (stereo not given) as the compound, how does the inhibition read?
A: 3% (inactive)

Q: With O=C(c1ccccc1)N1CCCCC(Sc2nnnn2-c2ccccc2)C1=O (stereo not given) as the compound, how does the inhibition read?
A: 0% (inactive)

Q: O=C(NCc1ccco1)C1Cc2ccccc2CN1S(=O)(=O)c1ccccc1F (stereo not given) was tested. Which inhibition did it give?
A: 1% (inactive)

Q: How did the inhibition turn out when CCc1cccc2c(=O)c(C(=O)N3CCCCCC3)c[nH]c12 was run?
A: 0% (inactive)

Q: With COc1cccc(-c2cc(C(F)(F)F)nc(NCc3ccco3)n2)c1 as the compound, how does the inhibition read?
A: 0% (inactive)

Q: For CCCCOc1ccccc1NC(=O)c1ccco1, which inhibition is on record?
A: 0% (inactive)

Q: How did the inhibition turn out when NS(=O)(=O)c1cc2c(cc1Cl)NC(CSCc1ccccc1)=NS2(=O)=O was run?
A: 0% (inactive)

Q: For C=C(C)Cn1c(-c2ccccc2)nc2ccccc21, which inhibition is on record?
A: 0% (inactive)

Q: How did the inhibition turn out when CCn1c(C(C#N)/C(=N\S(=O)(=O)c2cccs2)c2ccccc2)nc2ccccc21 (stereo not given) was run?
A: 6% (inactive)

Q: With Fc1ccccc1Cn1nnc2c(-n3ccnc3)ncnc21 as the compound, how does the inhibition read?
A: 0% (inactive)

Q: CCn1ncc(C2=NOC(C(=O)N3CCC(C(N)=O)CC3)C2)c1C (stereo not given) was tested. Which inhibition did it give?
A: 0% (inactive)

Q: How did the inhibition turn out when COc1ccc2nc(NC(=O)c3ccoc3C)sc2c1 was run?
A: 0% (inactive)

Q: Which inhibition does the source give for Cc1occc1-c1nnc(SCC(=O)N2CCc3ccccc32)o1 here?
A: 0% (inactive)

Q: How did the inhibition turn out when CCOC(=O)c1cccc(NC(=O)c2ccco2)c1 was run?
A: 0% (inactive)

Q: With CCN(CC)c1ccc2cc(-c3nc4ccccc4[nH]3)c(=O)oc2c1 as the compound, how does the inhibition read?
A: 0% (inactive)

Q: Which inhibition does the source give for CCOC(=O)c1[nH]c(C)c(C(=O)NCC2CCCO2)c1C (stereo not given) here?
A: 0% (inactive)

Q: With O=C(O)c1c[nH]c2ccc(S(=O)(=O)N3CCN(c4ccc(F)cc4)CC3)cc2c1=O as the compound, how does the inhibition read?
A: 0% (inactive)

Q: O=C(O)C1CCCN(S(=O)(=O)c2ccc(Cl)s2)C1 (stereo not given) was tested. Which inhibition did it give?
A: 2% (inactive)

Q: Which inhibition does the source give for Cc1cc(C)n(C(C)n2nc(C)cc2C)n1 here?
A: 6% (inactive)

Q: c1ccc(CN2CCN(c3ncnc4c3[nH]c3ccccc34)CC2)cc1 was tested. Which inhibition did it give?
A: 5% (inactive)

Q: Cc1c(C#N)c2ccccc2n1CC(=O)N1CCc2ccccc2C1 was tested. Which inhibition did it give?
A: 0% (inactive)

Source: PubChem BioAssay
